In PubChem BioAssay AID1159580 (chemical genetic matrix, 2015):
Among all 5,500 compounds or so, about 2,000 (36%) were called active. Not shown: some 18% with an inconclusive outcome. Rule as the data show it: active = normalized growth mostly below about 0.91 (no sharp cut-off); inconclusive = no clear call, values can overlap the other calls; inactive = mostly above about 0.92. Some of the results follow.

Experiment: chemical genetic growth profiling, strain panel (AID 1159580);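 also: tested at 20 µM; growth read once vehicle control cultures reached saturation at 30 °C; 1 = growth at the plate median or of vehicle wells; lower values mean less growth of the strain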
Conditions: S. cerevisiae deletion strains, growth OD

Measured: normalized growth

CC(CC(O)C1OC1(C)C)[C@@H]1CCC2(C)C3=CCC4C(C)(C)C(=O)CCC4(C)C3CC[C@@]12C (some centres not stated)
active: locus YDR137W, strain rgp1, hits give low values 0.831 | locus YLR262C, strain YPT6 (second series), hits give low values 0.768
inactive: locus YAL021C, strain ccr4, hits give low values 0.986 | locus YAL026C, strain drs2, hits give low values 0.997 | locus YAL030W, strain snc1, hits give low values 1 | locus YBL061C, strain skt5, hits give low values 1.02 | locus YBR009C, strain hhf1, hits give low values 0.979 | locus YBR021W, strain FUR4, hits give low values 0.993 | locus YBR023C, strain chs3, hits give low values 1.01 | locus YBR171W, strain sec66, hits give low values 0.999 | locus YBR229C, strain ROT2, hits give low values 1.03 | locus YBR231C, strain swc5, hits give low values 1.04 | locus YBR279W, strain paf1, hits give low values 0.999 | locus YCL011C, strain gbp2, hits give low values 1.01 | locus YCL016C, strain dcc1, hits give low values 0.994 | locus YCL029C, strain bik1, hits give low values 1.03 | locus YCL061C, strain MRC1, hits give low values 0.994 | locus YCL069W, strain vba3, hits give low values 0.995 | locus YCR088W, strain abp1, hits give low values 1.01 | locus YDL005C, strain med2, hits give low values 1.01 | locus YDL035C, strain GPR1, hits give low values 0.952 | locus YDL040C, strain nat1, hits give low values 1 | locus YDL074C, strain BRE1, hits give low values 1.02 | locus YDL101C, strain DUN1, hits give low values 1.04 | locus YDL134C, strain PPH21, hits give low values 1.03 | locus YDL185W, strain tfp1, hits give low values 1.03 | locus YDL192W, strain arf1, hits give low values 1.03 | locus YDR001C, strain nth1, hits give low values 0.984 | locus YDR069C, strain doa4, hits give low values 1 | locus YDR101C, strain arx1, hits give low values 1.02 | locus YDR159W, strain sac3, hits give low values 1.01 | locus YDR162C, strain NBP2, hits give low values 1.04 | locus YDR195W, strain ref2 0.971 | locus YDR297W, strain sur2, hits give low values 1 | locus YDR318W, strain mcm21, hits give low values 1.04 | locus YDR334W, strain swr1, hits give low values 0.997 | locus YDR335W, strain msn5, hits give low values 0.993 | locus YDR388W, hits give low values 1.03 | locus YDR392W, strain spt3, hits give low values 1.02 | locus YDR502C, strain sam2, hits give low values 1.03 | locus YEL003W, strain gim4, hits give low values 1.01 | locus YEL037C, strain rad23, hits give low values 1 | locus YEL061C, strain CIN8 (second series), hits give low values 1 | locus YER015W, strain faa2, hits give low values 1 | locus YER016W, strain bim1, hits give low values 1 | locus YER110C, hits give low values 1.03 | locus YER111C, strain swi4, hits give low values 1.02 | locus YER155C, strain BEM2 (second series), hits give low values 1.04 | locus YER155C, strain BEM2, hits give low values 1.04 | locus YER167W, strain BCK2, hits give low values 1.05 | locus YFR010W, strain ubp6, hits give low values 0.997 | locus YGL078C, strain dbp3, hits give low values 1.01 | locus YGL086W, strain mad1, hits give low values 1.05 | locus YGL167C, strain pmr1, hits give low values 0.999 | locus YGL173C, strain kem1, hits give low values 1 | locus YGL227W, strain vid30, hits give low values 0.998 | locus YGL240W, strain doc1, hits give low values 1.02 | locus YGL248W, strain PDE1, hits give low values 1.03 | locus YGL253W, strain hxk2, hits give low values 0.994 | locus YGR135W, strain pre9, hits give low values 1.04 | locus YGR229C, strain SMI1, hits give low values 1.08 | locus YGR252W, strain gcn5, hits give low values 1.17 | locus YHR013C, strain ard1, hits give low values 1.03 | locus YHR027C, strain rpn1, hits give low values 1 | locus YHR030C, strain SLT2, hits give low values 1.03 | locus YHR079C, strain IRE1 (second series), hits give low values 1.03 | locus YHR094C, strain hxt1, hits give low values 1.04 | locus YHR129C, strain ARP1, hits give low values 1.04 | locus YHR142W, strain chs7, hits give low values 1 | locus YHR200W, strain rpn10, hits give low values 1.03 | locus YIL066C, strain RNR3, hits give low values 1.01 | locus YIL073C, strain SPO22, hits give low values 1.1 | locus YIL125W, strain kgd1, hits give low values 1.03 | locus YIR030C, strain dcg1, hits give low values 1.03 | locus YJL092W, strain hpr5, hits give low values 1 | locus YJL095W, strain BCK1 (second series), hits give low values 1 | locus YJL095W, strain BCK1, hits give low values 1.05 | locus YJL115W, strain asf1, hits give low values 0.992 | locus YJL129C, strain trk1, hits give low values 0.993 | locus YJL134W, strain LCB3, hits give low values 1.04 | locus YJL154C, strain vps35, hits give low values 1 | locus YJL164C, strain tpk1, hits give low values 0.966 | locus YJL166W, strain qcr8, hits give low values 0.988 | locus YJL168C, strain set2, hits give low values 1.04 | locus YJL187C, strain SWE1 (second series), hits give low values 1.03 | locus YJL187C, strain SWE1, hits give low values 0.995 | locus YKL068W, hits give low values 1.01 | locus YKL160W, strain elf1, hits give low values 0.993 | locus YKR001C, strain vps1, hits give low values 1.07 | locus YKR026C, strain gcn3, hits give low values 1.01 | locus YKR091W, strain srl3, hits give low values 0.996 | locus YLL001W, strain dnm1, hits give low values 0.949 | locus YLL026W, hits give low values 0.998 | locus YLL041C, strain sdh2, hits give low values 0.998 | locus YLR027C, strain aat2, hits give low values 0.993 | locus YLR039C, strain RIC1, hits give low values 1.09 | locus YLR058C, strain SHM2, hits give low values 1.04 | locus YLR102C, strain apc9, hits give low values 1.04 | locus YLR221C, strain rsa3, hits give low values 1.03 | locus YLR258W, strain gsy2, hits give low values 1.01 | locus YLR262C, strain YPT6, hits give low values 1.02 | locus YLR268W, strain sec22, hits give low values 1.04 | locus YLR320W, strain mms22, hits give low values 1.03 | locus YLR330W, strain CHS5, hits give low values 1.04 | locus YLR342W, strain FKS1, hits give low values 1.02 | locus YLR357W, strain rsc2, hits give low values 1.02 | locus YLR370C, strain arc18, hits give low values 1.01 | locus YLR371W, strain rom2, hits give low values 1.04 | locus YLR384C, strain iki3, hits give low values 1 | locus YLR418C, strain cdc73, hits give low values 1.09 | locus YML016C, strain PPZ1, hits give low values 1.05 | locus YML032C, strain rad52, hits give low values 1.04 | locus YML120C, strain ndi1, hits give low values 0.995 | locus YML124C, strain tub3, hits give low values 1.03 | locus YMR058W, strain fet3, hits give low values 1.01 | locus YMR078C, strain ctf18, hits give low values 1.05 | locus YMR125W, strain sto1, hits give low values 1 | locus YMR129W, hits give low values 1 | locus YMR205C, strain PFK2, hits give low values 0.943 | locus YMR223W, strain ubp8, hits give low values 1.03 | locus YMR231W, strain pep5, hits give low values 0.98 | locus YMR307W, strain GAS1, hits give low values 1.07 | locus YNL067W, strain RPL9B, hits give low values 1.03 | locus YNL071W, strain lat1, hits give low values 0.996 | locus YNL153C, strain GIM3, hits give low values 1.01 | locus YNL209W, strain ssb2, hits give low values 1 | locus YNL233W, strain BNI4, hits give low values 1.03 | locus YNL248C, strain rpa49, hits give low values 0.959 | locus YNL250W, strain rad50, hits give low values 1.04 | locus YNL271C, strain bni1, hits give low values 1.03 | locus YNL298W, strain CLA4, hits give low values 1.02 | locus YNL307C, strain MCK1, hits give low values 1.03 | locus YNL322C, strain KRE1 (second series), hits give low values 0.989 | locus YNR049C, strain mso1, hits give low values 0.995 | locus YNR052C, strain pop2, hits give low values 1.04 | locus YOL006C, strain TOP1, hits give low values 1.09 | locus YOL012C, strain htz1 1.47 | locus YOL147C, strain pex11, hits give low values 1.05 | locus YOR001W, strain rrp6, hits give low values 0.983 | locus YOR061W, strain CKA2, hits give low values 1.03 | locus YOR069W, strain VPS5, hits give low values 1.03 | locus YOR070C, strain gyp1, hits give low values 1.02 | locus YOR080W, strain dia2, hits give low values 1.01 | locus YOR083W, strain WHI5, hits give low values 0.994 | locus YOR106W, strain vam3, hits give low values 0.982 | locus YOR136W, strain idh2, hits give low values 1.03 | locus YOR144C, strain elg1, hits give low values 1.04 | locus YOR184W, strain ser1, hits give low values 0.955 | locus YOR265W, strain rbl2, hits give low values 0.999 | locus YOR270C, strain vph1, hits give low values 0.877 | locus YOR290C, strain snf2, hits give low values 0.946 | locus YOR316C, strain cot1, hits give low values 1.02 | locus YPL051W, strain arl3, hits give low values 1.03 | locus YPL078C, strain atp4, hits give low values 0.966 | locus YPL106C, strain sse1, hits give low values 1.1 | locus YPL240C, strain hsp82, hits give low values 1.01 | locus YPL241C, strain CIN2, hits give low values 1.05 | locus YPR119W, strain clb2, hits give low values 1.04 | locus YPR141C, strain kar3, hits give low values 1.05 | locus YPR163C, strain tif3, hits give low values 1.04 | locus YPR167C, strain met16, hits give low values 1.03 | strain wtn01, hits give low values 1.02
